Screens from PubChem BioAssay.
CBX7 inh = CBX7 chromodomain binding inhibitors, primary screen, biochemical, AlphaScreen | AlphaScreen His6-CBX7 / biotin-H3K27me3 peptide binding; hits give low values | Chromobox protein homolog 7 (Homo sapiens), O95931 | normalised signal (fraction of DMSO) (test concentration not listed) | 66,000 tested, 1.1% active | AID 1224903, 2016; in the data active means normalised signal below about 0.5
Target sequence (O95931 whole entry, looked up): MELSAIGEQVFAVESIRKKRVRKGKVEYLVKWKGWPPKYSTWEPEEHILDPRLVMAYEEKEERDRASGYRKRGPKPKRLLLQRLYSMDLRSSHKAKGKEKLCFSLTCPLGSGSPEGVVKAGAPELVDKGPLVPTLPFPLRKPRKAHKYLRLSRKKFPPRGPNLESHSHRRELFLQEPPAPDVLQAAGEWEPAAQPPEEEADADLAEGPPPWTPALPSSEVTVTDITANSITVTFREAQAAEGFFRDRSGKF
Of the large screens only hits and unclear results are named; the others gave an inactive call; ! = not active in a repeat. This excerpt belongs to a sample that is enriched for hits.

CN(C1CCCCC1)S(=O)(=O)c1ccc(C(=O)Nc2nnc(-c3ccccc3Cl)o2)cc1	none
COc1ccc(/C=C/c2cc(C(F)(F)F)[nH]c(=O)n2)cc1OC	none
N#Cc1nc(COc2ccccc2F)oc1NCCc1ccccc1	CBX7 inh 0.491
O=C(Nc1ccc2oc(-c3cccnc3)nc2c1)c1ccc(-c2ccc(F)cc2)o1	none
O=C1CN(C(=O)c2cccc(F)c2)C(c2ccccc2)c2cc(F)ccc2N1 (stereo not given)	none
Cc1cccc(OCCn2c(=N)n(CC(N)=O)c3ccccc32)c1	none
Cc1ccc(NC(=O)C(Cc2ccccc2)NS(=O)(=O)c2cccs2)cc1 (stereo not given)	none
COc1ccc(-c2nnc(NC(=O)c3ccc(S(=O)(=O)N4CCOCC4)cc3)o2)cc1	none
CCc1ccc(NC(=O)CCNS(=O)(=O)c2ccc3c(c2)CCN3C(C)=O)cc1	none
CN1CCN(c2nc3ccccc3nc2NS(=O)(=O)c2ccc(Br)cc2)CC1	none
Nc1nonc1-c1nc2ccccc2n1CC(=O)N1CCOCC1	none
CCOc1ccc(NC(=O)N(CCN2CCOCC2)Cc2ccc3c(c2)CCCN3CC)cc1	none
Cc1cccc(C)c1Nc1c(-c2ccccc2F)nc2cccc(C)n12	none
Cc1nnc(NC(=O)c2ccc(S(=O)(=O)N3CCCCC3)cc2)o1	CBX7 inh 0.021
CCCCCOc1ccc(C(O)(CC(C)C)C(CN2CCOCC2)c2ccccc2)cc1 (stereo not given)	none
Cc1cccc(C)c1Nc1c(-c2ccsc2)nc2ccccn12	none
O=C1CC(N2CCN(c3ccc(F)cc3)CC2)C(=O)N1CCc1ccccc1 (stereo not given)	none
CCCCN(CCCC)S(=O)(=O)c1ccc(C(=O)Nc2nc3c(s2)COc2ccccc2-3)cc1	none
Cc1cc(C)c(S(=O)(=O)Nc2cccc3cccnc23)c(C)c1	none
Cc1cccc(OCc2nc(C#N)c(NCCc3ccccc3)o2)c1	none
CCCN1CCN(C(=O)c2cc3sc(Cl)cc3n2CC)CC1	none
CCCN(CCC)S(=O)(=O)c1ccc(C(=O)Nc2nnc(C)o2)cc1	CBX7 inh 0.083
CCOc1ccccc1NC(=O)CCc1nc(-c2ccccc2F)no1	none
COc1ccc(N2CCN(C(c3cccs3)C(C)NC(=O)c3cccc(OC)c3)CC2)cc1 (stereo not given)	none
Cc1nnc(NC(=O)c2ccc(S(=O)(=O)N(C)Cc3ccccc3)cc2)o1	CBX7 inh 0.00809
CCc1nnc(NC(=O)c2ccc(S(=O)(=O)N3CCCC3)cc2)o1	CBX7 inh 0.454
COc1ccccc1Nc1nc(-c2c(C)nc3sccn23)cs1	CBX7 inh 0.32
COc1ccc(C(C(=O)NC2CCCC2)N(Cc2ccccc2)Cc2ccccc2)cc1 (stereo not given)	none
O=C(CNC1CCCCC1)Nc1c2c(nc3c1CCC3)CCC2	none
CCCN(CCC)S(=O)(=O)c1ccc(C(=O)Nc2nnc(-c3ccccc3Cl)o2)cc1	none
O=c1[nH]c(-c2ccccc2)cn1-c1ccc(F)cc1	none
Cc1cccc(NS(=O)(=O)c2cc(Br)cc3c2N(C(=O)C2CC2)CC3)c1	none
Cc1ccc(-c2cn(-c3ccc(Br)cc3)c(=O)[nH]2)cc1	none
Cc1ccc(OCCn2c(C3CC(=O)N(c4cc(C)ccc4C)C3)nc3ccccc32)cc1 (stereo not given)	CBX7 inh 0.49
CC(=O)Nc1ccc(NS(=O)(=O)c2ccc3[nH]cc(C(=O)O)c(=O)c3c2)cc1	none
COc1ccc(OC)c(Nc2nc(-c3sc(NC(C)=O)nc3C)cs2)c1	none
COc1ccc(C2C(C(=O)NCc3ccc(F)cc3)CCC(=O)N2c2ccc3c(c2)OCO3)cc1 (stereo not given)	none
Cc1ccc2cc(CCNC(=O)CCc3ccccc3)c(=O)[nH]c2c1	none
CCOc1ccc(-n2nc3ccc(NS(=O)(=O)c4ccccc4)cc3n2)cc1	none
CCCCN(C)S(=O)(=O)c1ccc(C(=O)Nc2nnc(-c3ccc(Cl)s3)o2)cc1	none
Cc1ccc(NC2c3ccccc3C(=O)N2c2cccnc2)cc1Cl (stereo not given)	none
COc1ccc(-c2nnc(SCC(=O)O)n2C)cc1	none
CCOC(=O)c1cnc2ccc(Br)cc2c1Nc1ccc2c(c1)OCCO2	none
COc1cc2c(cc1OC)C(C(=O)NC1CCCC1)C1c3ccccc3CCN1C2=O (stereo not given)	none
O=C(O)c1cccc(Nc2nc(-c3ccc(Cl)cc3)nc3ccccc23)c1	none
Nc1n[nH]c(CC(=O)N(Cc2ccccc2)C2(C(=O)Nc3ccccc3)CCCCC2)n1	none
Cc1cccc(C)c1Nc1c(-c2ccccn2)nc2ccc(Br)cn12	CBX7 inh 0.44
Cc1n[nH]c(C)c1CCCCCOc1ccccc1F	none
Cc1nc(Nc2ccc(F)c(Cl)c2)c2c3c(sc2n1)CCC3	none
CCN(c1ccccc1)S(=O)(=O)c1ccc2c(c1)CCN2C(=O)C1CCC1	none
Cc1ccc(S(=O)(=O)Nc2nc3ccccc3nc2N2CCN(C)CC2)cc1	none
Cc1cccc(C)c1Nc1c(-c2ccsc2)nc2ncccn12	none
Cc1ccccc1Nc1nc(-c2sc(N)nc2C)cs1	none
Cc1ccc2cc(CCNC(=O)c3ccc(F)c(F)c3)c(=O)[nH]c2c1C	none
CC(=O)N1CCN(CC(O)COc2ccc(Br)cc2)CC1 (stereo not given)	CBX7 inh 0.46
CCN(C(=O)Cc1c(C(=O)O)n(CC)c2ccccc12)c1cccc(C)c1	none
CCCCN(C)S(=O)(=O)c1ccc(C(=O)Nc2ccc(-c3nc4ccccc4[nH]3)cc2)cc1	none
Cc1ccc(-c2nc3cnccn3c2NC2CCCC2)cc1	none
CCOc1ccc(N2C(=O)CC(N3CCN(CCO)CC3)C2=O)cc1 (stereo not given)	none
O=C(Nc1nnc(-c2ccc(Cl)cc2Cl)s1)c1ccc(S(=O)(=O)N2CCCC2)cc1	none
Cc1ccc(C)c(NCC(O)Cn2c(C)c(C)c3ccccc32)c1 (stereo not given)	none
O=C(O)c1c[nH]c2ccc(S(=O)(=O)NCCCN3CCCC3=O)cc2c1=O	CBX7 inh 0.497
CCCCOc1ccc(-c2nc3ncccn3c2NC2CCCCC2)cc1	none
COC(=O)c1c[nH]n2c(NC3CCC(C)CC3)c(-c3cccc(C)c3)nc12 (stereo not given)	CBX7 inh 0.24
c1ccc(-c2nc3ccccn3c2Nc2ccc3c(c2)OCCO3)nc1	CBX7 inh 0.0732
Cc1c(C)n(CC(O)CNc2ccccc2)c2ccccc12 (stereo not given)	CBX7 inh 0.25
CCc1ccccc1NC(=O)CCc1nc2cccnc2n1Cc1ccc(OC)cc1	none
CCOc1ccc(NC2c3ccccc3C(=O)N2c2cccnc2)cc1 (stereo not given)	none
COc1ccc(NC(=O)[C@H](CSCc2ccccc2)N2Cc3ccccc3C2=O)cc1Cl	none
COc1ccc(-c2csc(Nc3cccc(C)c3)n2)cc1	none
Fc1cccc(Cl)c1-c1noc(-c2cc(-c3ccncc3)nc3ccccc23)n1	none
O=C(CN1CCCC1)Nc1c2c(nc3c1CCC3)CCC2	CBX7 inh 0.27
Cc1[nH]c2ccc(-c3nnc(SCCc4ccccc4)n3-c3ccccc3)cc2c1C	none
O=C(Nc1nnc(-c2ccccc2)o1)c1ccc(F)c(S(=O)(=O)N2CCOCC2)c1	CBX7 inh 0.117!
COc1cccc(-n2c(-c3ccccc3F)nc3c(cnn3-c3ccc(C)cc3)c2=O)c1	none
CC1CN(S(=O)(=O)c2ccc(C(=O)Nc3nnc(-c4ccccc4Cl)o3)cc2)CC(C)O1 (stereo not given)	CBX7 inh 0.041
O=C(O)c1ccc(N2C(=O)CC(N3CCN(Cc4ccccc4)CC3)C2=O)cc1 (stereo not given)	none
CCOC(=O)c1cnc2c(C)cc(C)cc2c1Nc1ccc(Cl)cc1	none
Cc1cccc(C)c1Nc1c(-c2cccs2)nc2ccccn12	none
Cc1ccc(-c2nc3ncccn3c2NC2CCCC2)cc1	none
COc1ccc(Nc2nc(-c3ccc(Br)cc3)cs2)cc1	none
